Source: PubChem (The Scripps Research Institute Molecular Screening Center)
MOR-DOR ag = agonists of OPRM1-OPRD1 heterodimerization, primary screen, cell-based, luminescence; activation, % at 9.3 µM; hit rate 0.3% among 340,000; cells; AID 504326, 2011; in the data active = activation above about 18%
HTR5A inv ag = HTR5A inverse agonists in luminescence cell assay, primary screen, counter-screen for OPRM1-OPRD1 heterodimer inverse agonist project, full-deck HTS | hit rate 0.083% among 340,000 | inhibition, % at 9.3 µM | 5-hydroxytryptamine receptor 5A (Homo sapiens), P47898 | HTR5A cell line, inverse agonism; in the data active = inhibition mostly above about 23%, no sharp cut-off; inactive = mostly below about 18%
HGIII-sPLA2 inh = human group III sPLA2 inhibitors, primary screen, biochemical, QFRET, BODIPY PC-A2 liposome substrate; hit rate 0.56% among 370,000; QFRET BODIPY PC-A2 liposome hydrolysis, fluorescence; inhibition, % at 12.2 µM; Group 3 secretory phospholipase A2 (Homo sapiens), Q9NZ20;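 active = inhibition above mean plus 3 SD of compounds lying within the high and low control bounds, cut at about 19% in these data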
Target sequence (Q9NZ20 whole entry, looked up): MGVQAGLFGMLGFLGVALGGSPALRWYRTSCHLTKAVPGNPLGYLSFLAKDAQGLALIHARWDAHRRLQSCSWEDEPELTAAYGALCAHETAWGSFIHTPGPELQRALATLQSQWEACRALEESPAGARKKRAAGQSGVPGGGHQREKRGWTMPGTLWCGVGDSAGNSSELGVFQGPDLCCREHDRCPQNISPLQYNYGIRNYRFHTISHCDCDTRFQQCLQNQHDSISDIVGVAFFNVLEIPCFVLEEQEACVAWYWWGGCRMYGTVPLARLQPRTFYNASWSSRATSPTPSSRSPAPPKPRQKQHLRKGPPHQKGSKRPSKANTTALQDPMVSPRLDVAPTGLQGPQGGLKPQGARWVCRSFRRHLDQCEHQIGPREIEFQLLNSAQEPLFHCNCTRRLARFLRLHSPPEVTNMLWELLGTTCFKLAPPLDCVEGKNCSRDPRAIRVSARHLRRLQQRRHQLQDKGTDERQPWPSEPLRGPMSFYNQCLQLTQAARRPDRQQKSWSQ
HTR5A ag ctr = HTR5A agonists in luminescence cell assay, primary screen, counter-screen for OPRM1-OPRD1 heterodimer agonist project, full-deck HTS | hit rate 0.61% among 340,000 | 5-hydroxytryptamine receptor 5A (Homo sapiens), P47898 | cell-based | activation, % at 9.3 µM; in the data active = activation mostly above about 9.5%, no sharp cut-off; inactive = mostly below about 7.6%
OPRM1-OPRD1 inv = inverse agonists of MOR-DOR heterodimerization, primary screen, cell-based, luminescence; Mu-type opioid receptor (Homo sapiens) + Delta-type opioid receptor (Homo sapiens), …; cell-based MOR-DOR heterodimer luminescence, inverse agonism; inhibition, % at 9.3 µM; hit rate 0.21% among 340,000; AID 504357, 2011; in the data active = inhibition above about 22%, passing the limit was not always enough
m5-HT2A agonist = mouse Htr2a agonists via beta-arrestin recruitment, primary screen, cell-based, luminescence | activation, % at 7.6 µM | CHO-K1 mHTR2A beta-arrestin complementation; percent of 30 µM serotonin response | 5-hydroxytryptamine receptor 2A (Mus musculus), P35363 | AID 624169, 2012 | hit rate 0.66% among 360,000;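 active = activation above a run cutoff, the mean activation of all tested compounds plus 3 SD, cut at about 14% in these data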
sPLA2 confirm = human group III sPLA2 inhibitors, confirmation, biochemical, QFRET, triplicate. shares compounds with HGIII-sPLA2 inh. recombinant hGIII-sPLA2, BODIPY PC-A2 QFRET fluorescence. inhibition, % at 12.2 µM. hit rate 34% among 2,000. AID 743280, 2014;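 active = mean inhibition across triplicates above the hit cutoff set in the earlier primary screen, cut at about 19% in these data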
535nm interf = 535nm fluorescence optical interference, confirmation, artefact control for HGIII-sPLA2 inhibitor project, biochemical, QFRET | shares compounds with HGIII-sPLA2 inh | BODIPY FL product fluorescence interference | inhibition, % at 12.2 µM | hit rate 8.5% among 2,000 | AID 743282, 2014;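 active = average inhibition above the solvent-only control mean plus 3 SD, cut at about 6% in these data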
535nm interf DR = 535nm fluorescence optical interference, dose response, artefact control for HGIII-sPLA2 inhibitor project, biochemical, QFRET. IC50, µM. shares compounds with HGIII-sPLA2 inh. BODIPY FL product fluorescence interference, cell-free. 240 tested, under 10 active. AID 743455, 2014;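 active = IC50 at or below 10 µM; inactive = IC50 above 10 µM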
Hits are given with their value; - = inactive; . = no result shown. Hits are enriched below; roughly 2.2% of the tested compounds scored in any of these assays.

SMILES	MOR-DOR ag	HTR5A inv ag	HGIII-sPLA2 inh	HTR5A ag ctr	OPRM1-OPRD1 inv	m5-HT2A agonist	sPLA2 confirm	535nm interf	others
O=C(COC(=O)/C=C/c1ccc(Cl)cc1)NCCC1=CCCCC1	-	-	21	-	-	-	-	-
NC1=[N+](Cc2ccccc2)C[C@H]2C(=C3CCCC[C@H]3n3c(=O)n(-c4ccccc4)c(=O)n32)N1	.	.	-	.	.	.	.	.
CCCCOc1ccc(CSC(=N)N)cc1Cl	-	-	54	-	-	-	32	-	535nm interf DR=-
Cc1cc(N2CCN(c3ccccc3)CC2)n2ncnc2n1	-	-	93	-	-	-	-	-
Cc1cnc(C)c(Nc2nc(C(N)Cc3ccc(Cl)cc3)cs2)n1 (stereo not given)	.	.	25	.	.	-	-	-
CCn1c(-c2cccc(Br)c2)n[nH]c1=S	-	-	23	-	-	-	34	-	535nm interf DR=-
CC(C)(Oc1ccc(Cl)cc1)C(=O)NC1CC1	-	-	21	-	-	-	-	-
O=C(c1cccs1)N(Cc1ccco1)C1CCS(=O)(=O)C1 (stereo not given)	-	-	-	-	-	-	.	.
Cc1ccc2oc(-c3ccc(NC(=O)c4ccncc4)cc3O)nc2c1	-	-	-	-	-	-	.	.
Cc1cccc2c1N(CCCOc1ccccc1)C(=O)C2=O	-	-	21	-	-	-	-	-
CN(C)C(=O)NC(NC(=S)Nc1ccccc1)C(Cl)(Cl)Cl (stereo not given)	-	-	-	-	-	-	.	.
COc1ccc(/C=C(/C(=O)c2cccs2)N2C=CC=CC2=C(C#N)C#N)cc1	-	-	-	-	-	-	.	.
CN1C(=O)C2(c3ccccc31)c1c(oc3ccccc3c1=O)C(=O)N2CCCO (stereo not given)	-	-	21	-	-	-	-	-
Nc1ccn([C@@H]2O[C@H](C(=O)N3CCN(CCO)CC3)[C@@H](O)[C@H]2O)c(=O)n1	.	.	-	.	.	.	.	.
CCC[C@H]1[C@@H](OC(=O)NCc2cccc(Cl)c2)CC[C@@]23CCCN2C(=O)CCC[C@@H]13	.	.	-	.	.	.	.	.
CCOC(=O)c1ccc2c(c1)C(=O)N(C1CCCCC1)C2=O	-	-	20	-	-	-	-	-
CCOC(=O)[C@H]1[C@H]2COc3cc(OC)ccc3[C@@H]2N2C(=O)c3cc(OC)c(OC)cc3NC(=O)[C@@]12C	-	-	22	-	-	-	-	-
COc1ccc(-c2cc(C(F)F)n3ncc(C(=O)N4CCc5ccccc54)c3n2)cc1	-	-	-	-	-	-	.	.
Cc1cc(C)cc(Nc2ccc3nonc3c2[N+](=O)[O-])c1	-	-	-	-	-	-	.	.
O=C(NNC(=S)Nc1ccc(Br)cc1)c1cccnc1	-	-	19	-	-	-	31	-	535nm interf DR=-
CCCCn1c(-c2nn(C)c(C)c2Cl)n[nH]c1=S	-	-	20	-	-	-	24	-
Cc1nn(-c2ccccc2)c2sc(C(=O)NCCc3ccccc3)cc12	.	.	-	.	.	.	.	.
CCCOc1ccc(CC2CCC(=O)NC2=O)cc1 (stereo not given)	-	-	-	-	-	-	.	.
O=C(Nc1ccccc1OC(F)F)c1oc2ccccc2c1COc1ccccc1	-	-	25	-	-	-	-	-
COC1=C[C@H](C(=O)NCc2ccc(Br)cc2)C(C)C(c2ccccc2)CC1=O (stereo not given in full)	.	.	-	.	.	.	.	.
SMILES	MOR-DOR ag	HTR5A inv ag	HGIII-sPLA2 inh	HTR5A ag ctr	OPRM1-OPRD1 inv	m5-HT2A agonist	sPLA2 confirm	535nm interf	others
COc1ccc(CCNC(=O)C2CC(=O)N(c3ccc(C)cc3)C2)cc1 (stereo not given)	-	-	-	-	-	-	.	.
O=C(c1cc(O)c(O)c([N+](=O)[O-])c1)c1ccccc1F	-	-	29	-	-	-	-	-
COc1ccc(NC(=O)NNC(=O)c2cc3ccccc3cc2O)cc1	-	-	22	-	-	-	23	-
COC(=O)c1cccc(S(=O)(=O)N2CCC(C)CC2)c1	-	-	-	-	-	-	.	.
CCOC(=O)[C@@]12CCCC3=C1N(CCC3)C(=O)[C@H]2CC(=O)N1CCCC1	.	.	-	.	.	.	.	.
Cc1cc2c(cc1C)N(C(=O)CSc1nncn1C)C(C)(C)c1ssc(=S)c1-2	-	-	34	-	-	-	-	-
CCOC(=O)c1ccc(N2CCN(c3ccccc3F)CC2)c(NC(=O)Nc2cccc(OC)c2)c1	-	-	21	-	-	-	-	-
O=c1ccn([C@@H]2O[C@H](CNCC3=Cc4cc(O)ccc4OC3)[C@@H](O)[C@H]2O)c(=O)[nH]1	-	-	20	-	-	-	-	-
CCCCCOc1ccc(Br)cc1CSC(=N)N	-	-	29	-	-	-	21	-
CCOC(=O)CC[C@H]1CC[C@]2(CCCN(S(=O)(=O)C3CCCCC3)C2)O1	.	.	-	.	.	.	.	.
O=c1oc2cc(O)ccc2s1	-	-	19.7	-	-	-	-	-
O=C(CNC(=O)c1ccccc1)NCC(=O)OCC(=O)c1ccc(F)cc1	-	-	-	-	-	-	.	.
Cc1nn(-c2cc(C(F)(F)F)ccn2)c(=O)o1	-	-	-	-	-	-	.	.
CCCNC(=O)Nc1cccc(C(=O)OC)c1	-	-	21	-	-	-	-	-
Fc1cccc(-c2n[nH]c(=S)n2-c2ccccc2)c1	-	-	25	-	-	-	-	-
COc1ccc(-n2c(SCC(=O)c3ccc4ccccc4c3)nnc2-c2ccccc2)cc1	.	.	-	.	.	.	.	.
Cc1[nH]nc2c1C1(CCN(Cc3ccccc3)CC1)C(C#N)=C(N)O2	-	-	-	-	-	-	.	.
Cc1ccc(-c2cn(-c3ccccc3F)c(=S)[nH]2)cc1	-	-	27	-	-	-	24	-
O=S(=O)(Cc1ccc(Cl)cc1)N1CCCC1	-	-	21	-	-	-	-	-
O=C(/C=C/c1cccnc1)c1ccc(O)cc1	-	-	22	-	-	-	-	-
NCCCC[C@@H](C(=O)NCCCCCCCCCCC(=O)N1CCNCC1)n1cc(CCO)nn1	-	-	-	-	-	-	.	.
